According to the supplement of paper PMC10849652:
The full data set covers some 7,900 targets. This sample favours those with a hit. About 0.6% of all pairs of compound and target were hits.

What follows are targets tested with c1cn2cc(-c3ccc4cn[nH]c4c3)nc(Nc3ccc(N4CCOCC4)cc3)c2n1 [entospletinib] (assay: log2 fold change, soluble protein after heating vs DMSO (PISA); higher = thermal stabilisation; K562 cells, 10 uM, 30 min; active = over 0.2 and 3.5 SD of the protein, either way, in both replicates (recomputed)).
How it was run: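 Soluble protein was quantified by TMTpro 16plex LC-MS/MS after channel sums were equalised. It was obtained as the supernatant after 21,000xg for 90 min from pooled aliquots of K562 cells (2×10^6 cells/mL, 10 μM compound, 30 min) heated for 3 min across 48°C-58°C and extracted in PBS with 0.5% NP-40 at 4°C. Thermal stability values are relative to control samples and come from duplicates. They are given as log2 fold changes.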

Chain of UniProt Q9H3P2 (Q9H3P2 whole entry, looked up): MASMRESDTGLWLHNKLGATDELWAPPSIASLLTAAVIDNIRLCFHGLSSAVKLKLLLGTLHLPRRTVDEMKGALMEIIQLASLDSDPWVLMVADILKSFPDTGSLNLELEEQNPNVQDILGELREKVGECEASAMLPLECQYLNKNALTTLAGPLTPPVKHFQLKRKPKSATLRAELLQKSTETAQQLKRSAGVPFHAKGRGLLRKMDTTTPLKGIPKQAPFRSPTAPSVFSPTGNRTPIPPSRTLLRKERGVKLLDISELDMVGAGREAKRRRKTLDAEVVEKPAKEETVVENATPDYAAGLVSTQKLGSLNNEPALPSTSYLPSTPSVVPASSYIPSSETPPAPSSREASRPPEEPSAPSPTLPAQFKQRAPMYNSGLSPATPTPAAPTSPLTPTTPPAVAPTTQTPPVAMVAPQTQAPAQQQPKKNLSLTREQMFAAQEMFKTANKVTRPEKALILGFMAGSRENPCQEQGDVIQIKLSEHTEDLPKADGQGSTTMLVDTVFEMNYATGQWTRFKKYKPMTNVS
Chain of UniProt P55209 (P55209 whole entry, looked up): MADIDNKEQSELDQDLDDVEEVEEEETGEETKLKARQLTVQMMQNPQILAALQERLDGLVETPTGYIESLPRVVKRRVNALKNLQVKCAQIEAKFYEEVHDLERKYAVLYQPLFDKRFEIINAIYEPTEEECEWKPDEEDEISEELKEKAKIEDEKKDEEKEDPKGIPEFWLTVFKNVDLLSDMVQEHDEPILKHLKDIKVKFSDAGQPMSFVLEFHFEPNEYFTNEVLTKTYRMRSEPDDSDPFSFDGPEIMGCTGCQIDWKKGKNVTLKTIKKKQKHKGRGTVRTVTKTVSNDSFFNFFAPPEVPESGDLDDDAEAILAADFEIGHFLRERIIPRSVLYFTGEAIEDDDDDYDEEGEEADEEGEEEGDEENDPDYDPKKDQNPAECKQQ
Chain of UniProt O00483 (O00483 whole entry, looked up): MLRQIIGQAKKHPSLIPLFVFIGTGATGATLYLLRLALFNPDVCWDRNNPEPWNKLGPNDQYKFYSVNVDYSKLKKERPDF
Chain of UniProt Q8N5F7 (Q8N5F7 whole entry, looked up): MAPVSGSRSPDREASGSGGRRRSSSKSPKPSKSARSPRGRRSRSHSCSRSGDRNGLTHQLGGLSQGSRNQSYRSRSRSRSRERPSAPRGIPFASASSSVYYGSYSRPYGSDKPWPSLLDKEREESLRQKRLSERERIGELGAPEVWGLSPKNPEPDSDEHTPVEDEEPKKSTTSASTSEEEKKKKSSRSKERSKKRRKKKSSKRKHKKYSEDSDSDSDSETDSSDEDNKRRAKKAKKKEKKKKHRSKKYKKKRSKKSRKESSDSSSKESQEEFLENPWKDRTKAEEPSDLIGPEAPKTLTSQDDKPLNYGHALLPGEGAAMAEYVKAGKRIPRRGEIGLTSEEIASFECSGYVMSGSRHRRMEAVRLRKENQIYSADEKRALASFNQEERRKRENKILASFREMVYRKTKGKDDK
Chain of UniProt P51948 (P51948 whole entry, looked up): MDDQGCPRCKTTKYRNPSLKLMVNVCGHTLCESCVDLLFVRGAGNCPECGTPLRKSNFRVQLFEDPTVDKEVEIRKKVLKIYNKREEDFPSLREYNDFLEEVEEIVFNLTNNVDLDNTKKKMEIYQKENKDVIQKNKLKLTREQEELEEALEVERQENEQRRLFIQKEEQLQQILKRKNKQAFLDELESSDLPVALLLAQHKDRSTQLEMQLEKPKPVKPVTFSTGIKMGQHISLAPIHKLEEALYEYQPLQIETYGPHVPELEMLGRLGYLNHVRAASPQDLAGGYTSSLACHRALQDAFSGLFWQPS
Chain of UniProt P43246 (P43246 whole entry, looked up): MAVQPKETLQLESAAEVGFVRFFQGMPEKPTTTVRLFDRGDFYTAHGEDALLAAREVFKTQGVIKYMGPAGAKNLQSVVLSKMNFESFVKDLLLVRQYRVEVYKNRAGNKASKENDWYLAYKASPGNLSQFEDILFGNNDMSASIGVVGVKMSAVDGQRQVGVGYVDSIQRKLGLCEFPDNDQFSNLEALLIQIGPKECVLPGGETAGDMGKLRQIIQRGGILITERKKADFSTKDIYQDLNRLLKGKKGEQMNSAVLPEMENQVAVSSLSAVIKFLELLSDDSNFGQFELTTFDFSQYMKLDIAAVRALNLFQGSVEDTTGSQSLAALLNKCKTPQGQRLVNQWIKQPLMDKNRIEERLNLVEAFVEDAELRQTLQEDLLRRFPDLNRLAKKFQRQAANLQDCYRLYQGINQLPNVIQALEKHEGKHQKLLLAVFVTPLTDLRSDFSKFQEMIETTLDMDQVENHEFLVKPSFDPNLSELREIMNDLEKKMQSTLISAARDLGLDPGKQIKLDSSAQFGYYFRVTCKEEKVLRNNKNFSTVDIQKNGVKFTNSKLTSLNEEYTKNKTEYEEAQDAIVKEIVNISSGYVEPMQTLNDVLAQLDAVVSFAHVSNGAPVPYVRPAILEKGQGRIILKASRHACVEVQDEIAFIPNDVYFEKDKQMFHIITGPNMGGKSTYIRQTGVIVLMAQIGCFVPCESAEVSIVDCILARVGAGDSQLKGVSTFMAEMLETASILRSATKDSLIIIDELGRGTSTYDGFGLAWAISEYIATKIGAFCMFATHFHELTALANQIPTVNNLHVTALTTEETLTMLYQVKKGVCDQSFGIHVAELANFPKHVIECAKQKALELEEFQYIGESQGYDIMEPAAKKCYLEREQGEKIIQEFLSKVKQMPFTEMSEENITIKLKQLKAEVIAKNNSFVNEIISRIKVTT
Chain of UniProt Q86WC4 (Q86WC4 whole entry, looked up): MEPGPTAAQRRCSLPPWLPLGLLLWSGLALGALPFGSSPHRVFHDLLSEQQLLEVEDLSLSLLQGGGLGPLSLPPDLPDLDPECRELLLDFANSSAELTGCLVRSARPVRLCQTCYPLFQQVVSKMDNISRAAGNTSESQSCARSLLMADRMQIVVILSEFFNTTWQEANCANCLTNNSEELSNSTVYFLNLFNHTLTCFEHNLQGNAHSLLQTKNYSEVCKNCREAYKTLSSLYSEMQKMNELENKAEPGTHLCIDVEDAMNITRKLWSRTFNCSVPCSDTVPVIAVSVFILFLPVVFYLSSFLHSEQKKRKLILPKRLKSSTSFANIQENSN
Chain of UniProt Q9H1E3 (Q9H1E3 whole entry, looked up): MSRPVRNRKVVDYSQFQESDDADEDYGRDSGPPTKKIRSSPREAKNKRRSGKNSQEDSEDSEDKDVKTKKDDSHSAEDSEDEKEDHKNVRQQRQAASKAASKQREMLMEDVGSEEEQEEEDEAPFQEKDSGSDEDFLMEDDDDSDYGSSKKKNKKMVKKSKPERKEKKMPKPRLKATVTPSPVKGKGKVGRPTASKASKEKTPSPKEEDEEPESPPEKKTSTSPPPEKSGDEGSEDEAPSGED
Chain of UniProt Q9BWT6 (Q9BWT6 whole entry, looked up): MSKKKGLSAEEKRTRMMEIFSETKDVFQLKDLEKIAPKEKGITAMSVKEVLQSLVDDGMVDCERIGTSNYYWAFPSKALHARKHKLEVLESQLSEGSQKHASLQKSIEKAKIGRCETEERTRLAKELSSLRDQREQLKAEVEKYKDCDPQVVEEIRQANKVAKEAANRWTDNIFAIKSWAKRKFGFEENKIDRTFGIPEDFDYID
Chain of UniProt Q8N543 (Q8N543 whole entry, looked up): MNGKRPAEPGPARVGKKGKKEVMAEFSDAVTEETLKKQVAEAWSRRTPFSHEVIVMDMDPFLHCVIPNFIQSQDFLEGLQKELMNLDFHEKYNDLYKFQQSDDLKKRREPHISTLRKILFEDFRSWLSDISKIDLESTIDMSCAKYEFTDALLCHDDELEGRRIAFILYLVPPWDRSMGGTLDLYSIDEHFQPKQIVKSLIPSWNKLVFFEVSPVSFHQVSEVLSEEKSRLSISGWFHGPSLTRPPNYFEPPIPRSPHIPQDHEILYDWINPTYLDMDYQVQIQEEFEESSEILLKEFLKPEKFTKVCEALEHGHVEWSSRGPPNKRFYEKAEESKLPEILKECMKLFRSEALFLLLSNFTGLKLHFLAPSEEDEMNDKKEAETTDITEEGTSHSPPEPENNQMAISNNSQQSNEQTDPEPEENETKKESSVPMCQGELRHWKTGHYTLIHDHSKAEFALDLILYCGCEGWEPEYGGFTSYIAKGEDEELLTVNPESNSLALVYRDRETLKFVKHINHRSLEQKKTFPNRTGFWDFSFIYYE
Chain of UniProt Q6VY07 (Q6VY07 whole entry, looked up): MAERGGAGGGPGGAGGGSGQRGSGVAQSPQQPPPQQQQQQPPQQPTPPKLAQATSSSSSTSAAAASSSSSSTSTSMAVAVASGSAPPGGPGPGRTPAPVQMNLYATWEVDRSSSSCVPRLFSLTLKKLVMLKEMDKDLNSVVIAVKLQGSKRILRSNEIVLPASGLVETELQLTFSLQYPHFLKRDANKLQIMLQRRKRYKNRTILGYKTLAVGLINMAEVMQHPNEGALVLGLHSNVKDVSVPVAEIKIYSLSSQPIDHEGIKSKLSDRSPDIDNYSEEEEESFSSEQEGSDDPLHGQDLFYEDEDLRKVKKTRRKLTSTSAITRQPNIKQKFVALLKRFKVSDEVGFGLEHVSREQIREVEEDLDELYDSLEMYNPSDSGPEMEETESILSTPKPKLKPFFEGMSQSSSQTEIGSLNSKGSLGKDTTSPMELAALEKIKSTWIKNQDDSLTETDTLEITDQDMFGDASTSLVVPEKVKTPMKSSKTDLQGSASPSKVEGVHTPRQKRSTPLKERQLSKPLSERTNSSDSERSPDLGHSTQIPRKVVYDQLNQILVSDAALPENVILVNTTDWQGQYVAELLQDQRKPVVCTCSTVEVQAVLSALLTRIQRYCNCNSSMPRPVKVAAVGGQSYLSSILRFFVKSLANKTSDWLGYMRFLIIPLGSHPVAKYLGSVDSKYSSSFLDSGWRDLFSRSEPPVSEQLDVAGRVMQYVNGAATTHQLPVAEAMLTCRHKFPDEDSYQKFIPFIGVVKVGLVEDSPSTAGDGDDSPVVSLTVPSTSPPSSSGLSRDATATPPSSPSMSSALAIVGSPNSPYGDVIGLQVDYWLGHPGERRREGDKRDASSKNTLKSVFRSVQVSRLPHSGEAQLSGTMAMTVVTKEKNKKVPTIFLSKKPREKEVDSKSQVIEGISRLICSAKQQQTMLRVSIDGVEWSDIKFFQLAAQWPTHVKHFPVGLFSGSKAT

log2 fold change, inactive:
MNAT1 (UniProt P51948) -0.065
PACS1 (UniProt Q6VY07) 0.046
MSH6 (UniProt P52701) -0.053
NDUFA4 (UniProt O00483) 0.025
NELFA (UniProt Q9H3P2) -0.005
MRPL46 (UniProt Q9H2W6) 0.025
MTHFD1, A0A384N5Y3 0.051
NHLRC2 (UniProt Q8NBF2) 0.097
NAP1L1 (UniProt P55209) 0.028
OTUD4 (UniProt Q01804) 0.105
OGFOD1 (UniProt Q8N543) 0.018
PAAF1 (UniProt Q9BRP4) -0.023
ORC3 isoform 2 (UniProt Q9UBD5) 0.114
NUCKS1 (UniProt Q9H1E3) -0.02
MON1A (UniProt Q86VX9) 0.041
NFATC2 (UniProt Q13469) -0.012
MPHOSPH10 (UniProt O00566) 0.082
NISCH (UniProt Q9Y2I1) 0.045
MINK1 (UniProt Q8N4C8) -0.026
MKRN2 (UniProt Q9H000) -0.038
MRPS33 (UniProt Q9Y291) 0.086
OSTM1 (UniProt Q86WC4) 0.118
MSH2 (UniProt P43246) -0.006
MSANTD2 (UniProt Q6P1R3) -0.364
OVCA2 (UniProt Q8WZ82) -0.031
MRPS10 (UniProt P82664) 0.054
MND1 (UniProt Q9BWT6) 0.047
NCOR1 (UniProt O75376) 0.067
NKAP (UniProt Q8N5F7) -0.144
NOB1 (UniProt Q9ULX3) -0.013
NOL11 (UniProt Q9H8H0) -0.05
NAT14 (UniProt Q8WUY8) 0.007
NEK3 (UniProt P51956) -0.002
NAA11 (UniProt Q9BSU3) -0.041
PAFAH1B3 (UniProt Q15102) 0
